This is a sample that favours compounds with a hit; in the whole collection about 19% have one here.
DT40 TDP1 CPT – growth inhibition of DT40 Tdp1-/-;hTDP1 cells with camptothecin (screen for TDP1 inhibitors); chicken DT40 Tdp1-/-;hTDP1 cells + 20 nM CPT, ATP luminescence, 48 h; Potency, µM (highest dose often 46.2 µM), hits mostly inhibitors; 420,000 compounds, 12% hits; AID 686979; further: nearly all actives have a fitted effect of over 55% in size
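Chicken DT40 Tdp1-/- cells complemented with human TDP1, 400 cells/well, exposed to compounds plus 20 nM camptothecin for at least 48 h at 37 C; viability read as ATP content by CellTiter-Glo luminescence.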
DT40 TDP1 no CPT – qHTS for Inhibitors of human tyrosyl-DNA phosphodiesterase 1 (TDP1): qHTS in cells in absence of CPT; 420,000 compounds, 15% hits; Potency, µM (titrated, usually from 46.2 µM), actives largely listed as inhibitors; DT40 Tdp1-/- hTDP1 cells, no CPT, ATP luminescence, 48 h; AID 686978, 2013; further: nearly all actives have a fitted effect of over 55% in size
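DT40 Tdp1-/-;hTDP1 cells, no CPT (DMSO vehicle only), 400 cells/well; compounds pin-transferred; ≥48 hr, 37 °C; CellTiter-Glo 30 min RT dark, luminescence read.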
TDP1 block – blocks human tyrosyl-DNA phosphodiesterase 1. Potency, µM (titrated, usually from 130 µM), most hits filed as inhibitors. Q9NUW8. 350,000 compounds, 0.28% hits. recombinant TDP1, AlphaScreen DNA substrate cleavage; further: nearly all actives have a fitted effect of over 40% in size
Target sequence (Q9NUW8 whole entry, looked up): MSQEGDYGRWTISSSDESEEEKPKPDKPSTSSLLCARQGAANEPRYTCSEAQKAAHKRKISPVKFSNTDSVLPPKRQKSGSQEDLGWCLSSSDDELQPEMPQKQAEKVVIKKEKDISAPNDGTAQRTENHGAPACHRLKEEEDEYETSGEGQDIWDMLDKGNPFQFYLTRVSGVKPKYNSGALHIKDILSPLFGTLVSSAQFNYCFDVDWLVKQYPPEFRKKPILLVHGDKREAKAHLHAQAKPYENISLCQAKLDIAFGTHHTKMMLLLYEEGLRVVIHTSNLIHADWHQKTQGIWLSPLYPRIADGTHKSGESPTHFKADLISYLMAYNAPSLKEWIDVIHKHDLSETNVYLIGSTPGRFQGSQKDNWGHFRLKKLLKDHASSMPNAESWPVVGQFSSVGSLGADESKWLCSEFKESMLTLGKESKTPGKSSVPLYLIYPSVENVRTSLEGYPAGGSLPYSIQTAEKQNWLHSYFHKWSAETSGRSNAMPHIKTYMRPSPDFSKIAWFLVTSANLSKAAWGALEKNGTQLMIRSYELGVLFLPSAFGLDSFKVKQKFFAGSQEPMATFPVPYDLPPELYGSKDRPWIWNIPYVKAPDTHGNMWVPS
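Tdp1 1 nM final; 15 min RT w/ cpd; substrate 15 nM, 5 min; beads 10 ug/ml, 10 min; AlphaScreen read. Neg ctrl: no enzyme.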
RORgamma inh – inhibitors of mouse ROR gamma transcriptional activity. 310,000 compounds, 5.4% hits. Drosophila S2 Gal4-RORgamma UAS-luciferase reporter, 20 h. Potency, µM (titrated, usually from 53.6 µM), hits mostly inhibitors; further: nearly all actives have a fitted effect of over 60% in size
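Schneider cells (Drosophila), stable Gal4 DBD–ROR gamma + UAS-luc; 1 hr cmpd preincubation; Cu2+ induction 700 uM final; 20 hr ambient; luminescence.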
Gal4-VP16 FLuc – Gal4-VP16 reporter inhibition counter-screen | Potency, µM (series often up to 53.6 µM), actives largely listed as inhibitors | Drosophila S2 Gal4-VP16 UAS-luciferase, luminescence, 20 h | 310,000 compounds, 3.5% hits;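 further: Gal4-VP16 expression switched on by copper sulfate through the metallothionein promoter; nearly all actives have a fitted effect of over 50% in size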
Of the large screens only hits and unclear results are named; the others gave an inactive call. The call rests on the fitted dose curve; in most records, active means well fitted curve in the direction sought with a large enough effect; inconclusive means small, poorly fitted or top-dose-only effect, or another doubt; inactive means no such curve, though single readings can be large; an effect the other way counts as inactive or inconclusive.

CCOC(=O)C1=CC[C@@H](c2cccc(C)c2)N(S(=O)(=O)c2ccc(C)cc2)[C@H]1C(=O)OCC	DT40 TDP1 CPT 14.6µM, DT40 TDP1 no CPT 16.4µM (no result: RORgamma inh, Gal4-VP16 FLuc)
O=C(CNC(=O)c1cccc([N+](=O)[O-])c1)OCCCC(=O)c1ccc(F)cc1	none (no result: RORgamma inh, Gal4-VP16 FLuc)
CCC(C)c1ccccc1NC(=O)c1cccnc1 (stereo not given)	RORgamma inh 11µM
CC(NC(=O)c1ccccc1)C(=O)OCn1nnc2ccccc2c1=O (stereo not given)	DT40 TDP1 CPT 25.9µM (no result: RORgamma inh, Gal4-VP16 FLuc)
Nc1c2c(nc3sc4c(c13)CCCC4)-c1ccccc1CC2	DT40 TDP1 no CPT inconclusive, RORgamma inh inconclusive, Gal4-VP16 FLuc 10µM
CCOP(=O)(CC(C(C)=O)C(O)c1ccccc1)OCC (stereo not given)	none
CCC(C)NC(=O)CSc1nnc(-c2cc(OC)c(OC)c(OC)c2)c(-c2cc(OC)c(OC)c(OC)c2)n1 (stereo not given)	RORgamma inh 2.8µM, Gal4-VP16 FLuc inconclusive (no result: TDP1 block)
C/C(=N\NC(=O)c1ccccc1O)c1c(O)cc(C)oc1=O	DT40 TDP1 CPT inconclusive, DT40 TDP1 no CPT inconclusive, RORgamma inh 0.891µM, Gal4-VP16 FLuc 2.51µM
CCCNC(=O)c1cc(C2CCCCN2C(=O)c2ccc(C(C)C)cc2)on1 (stereo not given)	DT40 TDP1 CPT 21µM, DT40 TDP1 no CPT 10µM (no result: TDP1 block, RORgamma inh, Gal4-VP16 FLuc)
CCOC(=O)C1C(=O)NC(SCC(=O)Nc2nccs2)=C(C#N)C1c1ccccc1OCC (stereo not given)	DT40 TDP1 CPT inconclusive, DT40 TDP1 no CPT 13µM, Gal4-VP16 FLuc inconclusive
CC(=O)Nc1ccc(S(=O)(=O)N2CCSc3ccccc32)cc1	DT40 TDP1 CPT 4.1µM, DT40 TDP1 no CPT 3.7µM (no result: RORgamma inh, Gal4-VP16 FLuc)
Cc1nc2nc(NC(=O)c3ccco3)nn2c(C)c1Cl	RORgamma inh inconclusive
Cc1c(NC(=O)C(C)OC(=O)CNC(=O)c2ccccc2)c(=O)n(-c2ccccc2)n1C (stereo not given)	none
O=C(Nc1ccc(S(=O)(=O)Nc2ncccn2)cc1)c1ccc(Br)o1	none
COc1cc(/C=C2\SC(c3ccccc3)=NC2=O)cc(Cl)c1O	DT40 TDP1 CPT 21µM, DT40 TDP1 no CPT inconclusive
COc1ccc(-c2cc(=O)c3ccccc3o2)cc1OC	DT40 TDP1 CPT inconclusive, DT40 TDP1 no CPT 15µM
CCOC1(OCC)C(c2ccc(Cl)cc2)C(C#N)(C#N)C1(OCC)OCC (stereo not given)	DT40 TDP1 CPT inconclusive, DT40 TDP1 no CPT 18µM, RORgamma inh 13µM
Cc1ccc2c(c1)cc(CN(Cc1cccs1)C(=O)c1ccco1)c1nnnn12	DT40 TDP1 CPT inconclusive, DT40 TDP1 no CPT 16µM
COc1ccc(-c2nnc(SCC(=O)Nc3cccc(C(F)(F)F)c3)nc2-c2ccc(OC)cc2)cc1	DT40 TDP1 CPT inconclusive, DT40 TDP1 no CPT 18µM (no result: RORgamma inh, Gal4-VP16 FLuc)
O=S(=O)(N1CCOCC1)N1CCCN(S(=O)(=O)N2CCOCC2)CC1	none
CSc1nnc(SCC(=O)N(C)c2c(N)n(Cc3ccccc3)c(=O)[nH]c2=O)s1	none (no result: TDP1 block, RORgamma inh, Gal4-VP16 FLuc)
CCCCCc1c(-c2ccc(Br)cc2)ncn1CCc1ccccc1OC	DT40 TDP1 CPT 6.51µM, DT40 TDP1 no CPT 4.61µM (no result: TDP1 block, RORgamma inh, Gal4-VP16 FLuc)
CCCOc1ccc(-c2nonc2NC(=O)COc2ccc(C)cc2)cc1OCCC	none (no result: RORgamma inh, Gal4-VP16 FLuc)
CC(C)CC(=O)NC(=S)Nc1cccc(NC(=O)c2ccccc2)c1	DT40 TDP1 CPT inconclusive, DT40 TDP1 no CPT inconclusive, RORgamma inh inconclusive, Gal4-VP16 FLuc inconclusive
COc1ccc(-c2cc(=O)[nH]c(N3CCN(Cc4ccccc4)CC3)n2)cc1	DT40 TDP1 CPT inconclusive, DT40 TDP1 no CPT inconclusive (no result: TDP1 block)
COC(=O)c1cn(C(=O)c2cc(Br)ccc2Cl)c2ccccc12	DT40 TDP1 CPT inconclusive, DT40 TDP1 no CPT inconclusive (no result: TDP1 block)
Cc1ccc(C(=O)Nc2ccc(Cl)cc2C(F)(F)F)c(Cl)c1	Gal4-VP16 FLuc inconclusive
CCOC(=O)C1=C(c2ccccc2)NC(=O)NC1c1ccc(O)c(Cl)c1 (stereo not given)	DT40 TDP1 CPT inconclusive, DT40 TDP1 no CPT inconclusive
O=C1NC(Cc2ccc(O)cc2)c2nc3cc(F)ccc3c(=O)n2-c2ncccc21 (stereo not given)	none (no result: TDP1 block, RORgamma inh, Gal4-VP16 FLuc)

Compound activity as filed in PubChem.
